G9a inh = G9a (human) methyltransferase inhibition | Potency, µM (series often up to 102 µM), usual class: inhibitors | G9a H3K9 monomethylation, AlphaScreen, 2 h | 350,000 compounds, 8.8% hits | Q96KQ7; further: nearly all actives have a fitted effect of over 75% in size
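G9a (20 nM) was preincubated 15 min with compound, then reacted 2 h at room temperature with 500 nM biotin-H3K9 peptide and 20 µM SAM. Monomethyl-H3K9 detected by AlphaScreen using anti-H3K9me1 antibody.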
BAZ2B block = inhibitors of human BAZ2B bromodomain. AlphaScreen BAZ2B-H3K14Ac peptide displacement. Q9UIF8. 360,000 compounds, 4.4% hits. AID 504333. Potency, µM (titrated, usually from 114 µM), actives largely listed as inhibitors; further: nearly all actives have a fitted effect of over 60% in size
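Multi-concentration screen (max 110 uM) measuring displacement of acetylated histone H3 peptide from BAZ2B by AlphaScreen, using 50 nM protein, 50 nM peptide and 10 ug/mL streptavidin donor plus Ni-chelate acceptor beads.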
HP1b chromo inh = blocks HP1-beta chromodomain binding to methylated histone tails; P83916; AlphaScreen HP1-beta / biotin-H3K9me3 peptide binding; Potency, µM (series often up to 114 µM), hits mostly inhibitors; 390,000 compounds, 0.56% hits; AID 540317; further: nearly all actives have a fitted effect of over 70% in size
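Compound inhibition of the preformed complex between 50 nM HP1-beta and 50 nM biotinylated H3K9me3 peptide was read by AlphaScreen. Buffer was PBS pH 7.4 with 0.01% Tween-20. Incubations ran 30 min at room temperature, with 10 ug/mL donor/acceptor beads.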
JMJD2A Tudor inh = blocks the human JMJD2A Tudor domain. AlphaScreen JMJD2A-Tudor / H3K4me3 peptide binding. 390,000 compounds, 4.4% hits. O75164. Potency, µM (titrated, usually from 114 µM), most hits filed as inhibitors. AID 504339; further: nearly all actives have a fitted effect of over 50% in size
GLS inh = glutaminase GLS (human) inhibition | 410,000 compounds, 0.21% hits | GLS enzymatic activity, qHTS titration | Potency, µM (top dose mostly 45.5 µM), most hits filed as inhibitors | AID 624170
Target sequence (O94925 whole entry, looked up): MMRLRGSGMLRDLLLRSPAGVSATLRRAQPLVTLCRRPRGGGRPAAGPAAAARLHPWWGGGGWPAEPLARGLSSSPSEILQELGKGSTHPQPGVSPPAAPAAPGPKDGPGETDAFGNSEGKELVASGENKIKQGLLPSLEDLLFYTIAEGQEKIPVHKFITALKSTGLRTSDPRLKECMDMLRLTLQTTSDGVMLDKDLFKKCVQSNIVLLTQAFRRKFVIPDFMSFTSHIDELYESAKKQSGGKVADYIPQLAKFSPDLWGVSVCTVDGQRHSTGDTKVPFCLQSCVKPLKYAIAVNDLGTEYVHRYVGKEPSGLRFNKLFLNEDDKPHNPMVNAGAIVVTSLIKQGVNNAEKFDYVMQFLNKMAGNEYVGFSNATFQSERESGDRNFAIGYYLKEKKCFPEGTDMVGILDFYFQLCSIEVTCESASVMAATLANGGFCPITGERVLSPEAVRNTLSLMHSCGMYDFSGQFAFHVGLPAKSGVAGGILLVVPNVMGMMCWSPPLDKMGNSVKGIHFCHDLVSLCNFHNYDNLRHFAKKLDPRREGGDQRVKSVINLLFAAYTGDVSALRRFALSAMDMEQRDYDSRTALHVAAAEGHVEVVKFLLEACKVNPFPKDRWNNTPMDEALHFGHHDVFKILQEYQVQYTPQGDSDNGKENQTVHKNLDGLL
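Glutamate formation by hKGA was monitored fluorometrically using coupled glutamate oxidase, HRP and Amplex Red. Substrate was added as 1 mM L-glutamine solution; incubation was 30 min at RT after an initial read.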
L3MBTL1 block = L3MBTL1 (human) inhibition | AlphaScreen L3MBTL1–H3K9me1 peptide binding | Potency, µM (top dose mostly 57.1 µM), hits mostly inhibitors | 230,000 compounds, 0.66% hits; further: nearly all actives have a fitted effect of over 60% in size
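Displacement of a biotinylated histone H3(1-15) peptide monomethylated at Lys9 (75 nM) from L3MBTL1 (50 nM) was measured by AlphaScreen after a 30 min room-temperature compound incubation; cefsulodin titration served as intraplate control.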
Of the large screens only hits and unclear results are named; the others gave an inactive call. A selection: hits, their analogues and other compounds. The true share with any hit is near 10%. The call rests on the fitted dose curve; in most records, active means well fitted curve in the direction sought with a large enough effect; inconclusive means small, poorly fitted or top-dose-only effect, or another doubt; inactive means no such curve, though single readings can be large; an effect the other way counts as inactive or inconclusive.

Oc1cccc(/C=N/N=C/c2cccc(O)c2O)c1O	G9a inh 32µM, GLS inh 3.5µM
CCOC(=O)C1(CCOC)CCN(Cc2cnc(-c3cccc(C)c3)nc2)CC1	G9a inh 44.7µM
CCC(=O)c1ccc(Oc2ccc(C(=O)c3ccc(C)cc3)cc2[N+](=O)[O-])cc1	none
CCOC(=O)COc1cc(Br)c(/C=N/Nc2ccccc2)cc1OC	G9a inh 10µM
COc1ccccc1C(=O)C1Nc2ccccc2-c2nnc(SC)nc2O1 (configuration not stated)	G9a inh 7.08µM
Cc1ccc(NC(=O)CSc2ncn[nH]2)cc1C	BAZ2B block inconclusive, JMJD2A Tudor inh inconclusive (no result: L3MBTL1 block)
COc1ccc(-c2nsc(NC(=O)COc3ccc(C)c(C)c3)n2)cc1	none (no result: L3MBTL1 block)
CCOc1ccccc1NC(=O)C(=O)N/N=C/c1ccc([N+](=O)[O-])cc1	none
Cc1ccc(CNCCNCCO)s1	G9a inh 39.8µM
CCc1nn(-c2ccccc2)c2nc(-c3ccccc3OC)c3cc(OC)c(OC)cc3c12	none (no result: L3MBTL1 block)
CCOC(=O)C1=C(C)NC(=O)NC1c1c(O)ccc2ccccc12 (configuration not stated)	none (no result: L3MBTL1 block)
Cc1ccc2[nH]c(=O)c(CN(Cc3ccccc3)Cc3nnnn3Cc3ccccc3)cc2c1	none (no result: G9a inh, BAZ2B block, GLS inh, L3MBTL1 block)
O=C1C2C3C=CC(C3)C2C(=O)N1c1ccc2c(c1)OCO2 (configuration not stated)	none
COc1ccc(/C(C)=N/Nc2ccc(C(=O)O)cc2)c(OC)c1	G9a inh 1.6µM
Cn1c(=O)c2cc3c(nc2n(C)c1=O)CC(c1ccccc1)CC3=O (configuration not stated)	JMJD2A Tudor inh 56µM
Cc1cc(C)c2c(n1)sc1c(-c3ccccc3)c(C#N)c(N)nc12	G9a inh 7.94µM, JMJD2A Tudor inh inconclusive
CCc1nnc(SCc2nc(-c3cccc(Cl)c3)oc2C)c2cc3sc(C)cc3n12	none (no result: L3MBTL1 block)
Cc1c(CNC(C)CCc2ccccc2)c(C(=O)O)c(C)n1Cc1ccc(F)cc1 (configuration not stated)	none (no result: L3MBTL1 block)
Cc1nnc(SCC(=O)Nc2cc(S(=O)(=O)N3CCOCC3)ccc2C)s1	none
O=C(c1ccc([N+](=O)[O-])cc1)c1cc2ccc(O)cc2oc1=O	G9a inh 50µM (no result: L3MBTL1 block)
O=C1NC(=O)/C(=C\c2ccc(Cl)cc2Cl)N1	none (no result: G9a inh, BAZ2B block, L3MBTL1 block)
COc1ccc(N2CCN(C(=O)c3cn(CC4CCCCC4)nn3)CC2)cc1	G9a inh 35µM, BAZ2B block inconclusive, JMJD2A Tudor inh inconclusive (no result: L3MBTL1 block)
COc1ccc(-c2nc3cnc(N4CCN(C)CC4)nc3n(CCc3ccccc3)c2=O)cc1	none (no result: BAZ2B block, HP1b chromo inh, JMJD2A Tudor inh, GLS inh, L3MBTL1 block)
CC(=O)N1c2ccc(S(=O)(=O)NCC3CCC(C(=O)NCCC(C)C)CC3)cc2CC1C (configuration not stated)	none (no result: L3MBTL1 block)
COc1cccc2sc(NN)nc12	G9a inh 32µM, HP1b chromo inh inconclusive, JMJD2A Tudor inh inconclusive, GLS inh 14µM (no result: BAZ2B block, L3MBTL1 block)
CCS(=O)(=O)N1CCN(Cc2ccc([N+](=O)[O-])cc2)CC1	G9a inh inconclusive, BAZ2B block 50µM, HP1b chromo inh inconclusive, JMJD2A Tudor inh 5.6µM
CCC(=O)/C=C1/Sc2ccccc2N1CC	G9a inh 8.91µM, JMJD2A Tudor inh inconclusive
O=c1[nH]cnc2c1N1CCC2CC1	G9a inh 44.7µM, BAZ2B block inconclusive, JMJD2A Tudor inh 28.2µM
O=C(CSc1nc2ccsc2c(=O)n1Cc1ccccc1Cl)NCc1ccc(F)cc1	none (no result: L3MBTL1 block)
Cc1ccc(S(=O)(=O)N2CN(Cc3ccco3)c3nc4ccccc4nc32)cc1	G9a inh 32µM, JMJD2A Tudor inh inconclusive
CCOc1ccc(-c2csc(NC(=O)c3cccc(N4C(=O)CCC4=O)c3)n2)cc1	none (no result: L3MBTL1 block)
CCN(CC)CCCn1c2c(c(SCC(=O)Nc3ccc(C)c(F)c3)nc1=O)CCC2	G9a inh 56µM
CCCCNC(=O)NC1(C(F)(F)F)Oc2ccccc2O1	G9a inh inconclusive (no result: L3MBTL1 block)
O=C(Nc1cccc(Cl)c1)c1ccc2nc(CCc3ccccc3)oc2c1	none (no result: L3MBTL1 block)
CCOc1ccc(OCC)c(NC(=O)c2cnc3c(-c4ccccc4)c(C)nn3c2C)c1	none (no result: L3MBTL1 block)
O=C(CSc1ccc2nnc(-c3ccc(Cl)cc3)n2n1)N1CCc2ccccc21	G9a inh 7.9µM
Cc1ccc(S(=O)(=O)N2CCCCC2)cc1NC(=O)CSCC(=O)O	G9a inh 50µM
O=C(CSc1ncccn1)Nc1ccc2[nH]c(=O)[nH]c2c1	G9a inh 14µM
Cc1ccc(C)n1-n1c(C)nc2sc(-c3ccccc3)cc2c1=O	G9a inh 14µM, BAZ2B block inconclusive, JMJD2A Tudor inh inconclusive
CCC(CO)Oc1cc(NCc2ccc(Cl)cc2)c2ncn(C(C)C)c2c1 (configuration not stated)	JMJD2A Tudor inh 50.1µM (no result: G9a inh, BAZ2B block)
CCCCn1c(-c2csc(C(C)C)c2)n[nH]c1=S	G9a inh 4µM, HP1b chromo inh inconclusive, JMJD2A Tudor inh 79µM
NS(=O)(=O)c1ccc(NC(=S)NC(=O)c2ccco2)cc1	G9a inh 56µM, JMJD2A Tudor inh 25µM
Oc1ccc2ccccc2c1C1Nc2cccc3cccc(c23)N1	G9a inh 5µM, BAZ2B block 40µM, HP1b chromo inh inconclusive, JMJD2A Tudor inh 45µM (no result: L3MBTL1 block)
Clc1ccc2ccc3cccnc3c2n1	none (no result: L3MBTL1 block)
CCOC(=O)C1=C(Cn2cnc3ccccc32)NC(=O)NC1c1ccc(OC)cc1 (configuration not stated)	BAZ2B block 56.2µM (no result: L3MBTL1 block)
Nc1ccc(C(=O)Nc2ccccc2C(=O)O)cc1	G9a inh 40µM (no result: L3MBTL1 block)
CCC(CO)Oc1cc(NCc2ccc(OC)cc2)c2ncn(C(C)C)c2c1 (configuration not stated)	BAZ2B block inconclusive
O=C(NCCCN1CCc2ccccc2C1)C1CCN(c2nnc(-n3cccc3)s2)CC1	G9a inh 50µM, JMJD2A Tudor inh inconclusive
CC(Oc1ccccc1)C(=O)Nc1ccc(OCc2cc(=O)n3ccsc3n2)cc1 (configuration not stated)	none (no result: L3MBTL1 block)
CO/N=C(\C(=O)N[C@@H]1C(=O)N2C(C(=O)[O-])=C(C[N+]3(C)CCCC3)CS[C@@H]12)c1csc(N)n1	none (no result: BAZ2B block, HP1b chromo inh, JMJD2A Tudor inh, L3MBTL1 block)
Cc1cccc(N2CCN(C(=O)C3CCN(S(=O)(=O)c4cccs4)CC3)CC2)c1C	none (no result: L3MBTL1 block)
N#CC1=C(S)N(c2ccc(F)cc2)C2(CCCCC2)NC1=O	G9a inh 35µM, BAZ2B block inconclusive
